Data taken from the supplement of paper PMC11417369.
± gives the standard deviation of the averaged measurements. The full ranking holds about 25,000 sequences; the median of “ln(normalized median fluorescence intensity)” is about 10, and the highest 2% start at about 12. Many of the other results were omitted from the sample, so the highest values are more common in it than they were.

The sequences below were run on PfAP2-G AP2 domain (GST-tagged) (assay: gcPBM binding intensity (ln(normalized median fluorescence intensity)); higher = stronger DNA binding).
Outline: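 GST-tagged P. falciparum DNA-binding domains produced in E. coli were incubated for 1 h on an Agilent 4 × 180k array of primer-extended double-stranded 36-bp intergenic genomic probes with negative controls. Binding intensity is the highest Masliner-normalised natural-log median intensity across replicate spots of either probe orientation, with bound protein detected by Alexa488 anti-GST antibody at 488 nm.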

In order of rising “gcPBM binding intensity (ln)” value:
1. TCTTATGATGGAATGTTAAATATTACATTTTGTTTA [TGCATGCA_negctrl_site503]  9.51 ± 0.22
2. TTTTTTTTTTTTTTTACACACATTTGAATAACTTTA [CACACA_site6810]  9.75 ± 0.34
3. AAAAAAAAATTAATATATAAAAGGATATATATATAT [GTGCAC_negctrl_site449]  9.77 ± 0.46
4. TACTGAAATAATTATTTAAACGTTTTTATATGTATT [CACACA_negctrl_site487]  9.83 ± 0.042
5. ATTTATTTCAATAAACTTCTTTTCTTTAACAATTAC [CACACA_negctrl_site1222]  9.845 ± 0.035
6. TGTCTTTAAATTTCTCAACACACAGTTATAAAAAAT [CACACA_site8930]  9.94 ± 0.099
7. AAATTATAATATAATACACACATAAAAAAAAAATCA [CACACA_site3634]  9.975 ± 0.049
8. ATATATTATCAACTTACACACAGAAAAATATAATAA [CACACA_site293]  9.975 ± 0.092
9. ATATACTATATTTTAACACACAAAAAAAAAAAATAT [CACACA_site1091]  9.985 ± 0.035
10. AGGCACGTGTTATATACACACATAATCAAATAAACT [CACACA_site7852]  10 ± 0.11
11. TACATAAACATTTATACACACATTATGTATACATAT [CACACA_site405]  10.04 ± 0.035
12. TCATATATATTATACACACACATATATAAATATATA [CACACA_site967]  10 ± 0.23
13. ACATTTTTGGTTTTAGTGCAATATGAATTATTTTAT  10.12 ± 0.078
14. TATATATATATATATACACACATTTTTAATGATAAA [CACACA_site2695]  10.1 ± 0.37
15. ATTTTTTTTTAATGCAAAAGGTGATGATCGGTCATA [CACACA_negctrl_site959]  10.2 ± 0.35
16. TATTAAAAATGTTAAGTGCAAAAATAAAAATTGTGG [GTGCAC_site9854]  10.2 ± 0.17
17. ATATTATATTGGATGTTGCACTTAACAAAAGGATAT [GTGCAC_site9478]  10.2 ± 0.23
18. ACCTTTATTGTATGAACACACATAAGCTGATACATC [CACACA_site4028]  10.2 ± 0.11
19. TATTCATATTTAAAGGTGCAATATTTATTTTGTACA  10.2 ± 0.18
20. GCATTCATTTTTAATACACACAAAAAAAAAATAAAA [CACACA_site2408]  10.2 ± 0.42
21. AAAATCTAGGTATTTATACACACTAATATAATATAC [CACACA_site8108]  10.2 ± 0.28
22. TAGAATAATCTATAAACACACAAACACAACAAAAGA [CACACA_site7861]  10.3 ± 0.32
23. ATTAAAAAAATATACGCACACAAAATGTAATAACAA [CACACA_site2439]  10.4 ± 0.21
24. ACGGGCGACACATAAGTGCGCAAAAAAAAAAAAATA [GTGCAC_site9688]  10.4 ± 0.46
25. TCCTCTTTTATTTTTACACACGCGTAAACATATATA [CACACA_site667]  10.5 ± 0.4
26. ATTTGGCATAAACACACACACACACCCACCCACATA [CACACA_site8096]  10.6 ± 0.38
27. CTTATACTTCTACATCGTACAAAAGATGGTATAATT [XGTACX_site2698]  10.8 ± 0.43
28. ATAAAATATAAAAATTGTACGATAATAATAGTAGGA [XGTACX_site8951]  10.8 ± 0.36
29. TAAAAATATTTTCATTGTACATATATATAAATATAT [XGTACX_site1123]  10.9 ± 0.61
30. TTTTTTTTTTTGTGAGTGCACGTATGAAGAGAAAAA  10.9 ± 0.8
31. TTATAAATATAATATTGTACAAAATTTTAACATGTC [XGTACX_site5259]  10.9 ± 0.59
32. TTAAGAATATCTTAGAGTACATTTTATCATCTTAAA [XGTACX_site8298]  11 ± 0.68
33. TCATGTAGTAAAAACTGTACAAATTATTTATCATGT [XGTACX_site1727]  11 ± 0.64
34. TTATTAAAAATGTATTGTACAAATTTATTAGTAAAT [XGTACX_site4799]  11 ± 0.52
35. AAAAGACATTTTTTTTTATAAATACACACGTACGTG [TGCATGCA_negctrl_site281]  11.1 ± 0.72
36. TTAAAAATGTTGGAAAGTACATATTTTTTAAAAGTA [XGTACX_site802]  11.1 ± 0.61
37. AATTTATGTTTTAAAAGTACTTTTCTAATTTATAAA [XGTACX_site1593]  11.1 ± 0.72
38. CGTTACACAAAAATATGTACATATATACATATATAT [XGTACX_site4631]  11.1 ± 0.64
39. ATCTTATCATTTTAAAGTACATAATTAATTCTTTTT [XGTACX_site3999]  11.2 ± 0.67
40. ATGTATATATATATATGTACATATTTTTTATATGTA [XGTACX_site441]  11.2 ± 0.81
41. ATATATCATCATGTATGTACACACATACATATATTA [XGTACX_site2814]  11.2 ± 0.74
42. TATATCATCATGTATGTACACACATACATATATTAT [CACACA_site8387]  11.2 ± 0.72
43. AAAAGAATTTGAAGTCGTACAATATCTATTATATGA [XGTACX_site8275]  11.2 ± 0.78
44. TTTTGGATCATTTGTTGTACATATGCAAAAAAAAAA [XGTACX_site3157]  11.3 ± 0.91
45. TTCATCTTAAAATTGGGTACATAACACAAAGTATAA [XGTACX_site1894]  11.3 ± 0.93
46. TATTTACATTTTAGTAGTACATATATGTATATATAT [XGTACX_site6839]  11.3 ± 0.79
47. TTTTTTTCTTTTTGAGGTACGCATTATTTTATTTGT [XGTACX_site6996]  11.3 ± 0.79
48. ATAATAATATGTGGGTGTACATATACACATATATAT [XGTACX_site4356]  11.3 ± 0.71
49. ATATATACATATGGGTGTACATATGCACATATATAT [XGTACX_site8437]  11.3 ± 0.71
50. TACACAAAACATAAAAGTACATAATAATAAAGTTAA [XGTACX_site8872]  11.3 ± 0.6
51. TACACACATTACAGATGTACATAAAATTAAAAAAAT [XGTACX_site1804]  11.3 ± 0.71
52. TAATAAATAAAATAGAGTACAGGGATTTCATTAAAT [XGTACX_site8979]  11.4 ± 0.82
53. ATGCATATAACTACGTGTACAAATATACACAAATAC [XGTACX_site8811]  11.4 ± 0.86
54. TTAACCACTAAAAGTACACACATATATACATATATA [CACACA_site3912]  11.4 ± 0.92
55. ATAACTTTATTTTCCTGTACACACATTTGACATATT [XGTACX_site7192]  11.4 ± 0.73
56. TACATAATAATAAGGCGTACATAAAAATTAAAAATT [XGTACX_site8769]  11.4 ± 1
57. TGTACAAATATGTACACACACACATATATATATATA [CACACA_site584]  11.4 ± 0.91
58. CCAGTGTGCACCTTGCGTACATATTAAATTAATTAA [XGTACX_site3729]  11.5 ± 0.96
59. ATATTAAATATAATTTGTACGCATTTTTTTTTTTTT [XGTACX_site1910]  11.5 ± 0.82
60. CCTTATACGATATTATGTACGCATATGTGCATTTTT [XGTACX_site1570]  11.5 ± 1
61. ATAATTATATATTTATGTACGCATAAATATTTATAT [XGTACX_site5765]  11.5 ± 1.2
62. ATATATTAATAATTTTGTACGCATTTCCTTTTTATT [XGTACX_site1638]  11.5 ± 1
63. TTTCGATTATGTTTTTGTACGCAATATATTAATTCT [XGTACX_site3634]  11.5 ± 1
64. ACGTTTTTGAGTAGTACACACACAATAAGGATGGAT [CACACA_site9044]  11.5 ± 0.97
65. GTTTTTGAGTAGTACACACACAATAAGGATGGATTC [CACACA_site3192]  11.5 ± 0.97
66. AATAAACATAGATGTACACACATATACAGATATATA [CACACA_site5570]  11.5 ± 1
67. AATATATACATATATGTACACACATTACAGATGTAC [CACACA_site8227]  11.5 ± 0.73
68. TACATTGTATACATATGTACACATATATATATATAT [XGTACX_site6174]  11.5 ± 0.71
69. TTTTAATGTACCAGTGTGCACCTTGCGTACATATTA [GTGCAC_site9957]  11.6 ± 0.97
70. TTGCATTAATTTATGTGTACATATAAATTTTTATTT [XGTACX_site3060]  11.6 ± 0.88
71. GATACACCAAATAACTGTACGCACGTGTAATATTAA [XGTACX_site3441]  11.6 ± 0.83
72. GAACCGTTTTTATGTAGTACATATGTATATATATAT [XGTACX_site1577]  11.6 ± 1.1
73. AAGGATATAAAAAAACGTACGTACGATAATATAATT [XGTACX_site1292]  11.6 ± 0.91
74. TATTTTACACATTTACGTACATAAATATATATATAT [XGTACX_site8788]  11.6 ± 0.95
75. AATACATATGGGTGTACACATTATATATATATATAT [CACACA_site4601]  11.6 ± 0.89
76. TTTTAATGATATATGAGTACACATTGTTTTTTATAA [XGTACX_site1072]  11.6 ± 1
77. AGTATAACTTTTGCGCGTACACACATTTATCCTCTT [XGTACX_site429]  11.6 ± 0.72
78. ATGGTATCTTTTAGAAGTACATCATGATAATAATTT [XGTACX_site5544]  11.7 ± 0.91
79. AATAATAAATTATGGTGTACGCATTTGTATATATAC [XGTACX_site5417]  11.7 ± 0.98
80. TATTATATATATAGGTGTACGCATTTGTCCTTTATA [XGTACX_site1385]  11.7 ± 1.1
81. GAATTTCGATATATGTGTACGCATTTGTATTATAGG [XGTACX_site6332]  11.7 ± 1.1
82. CCTCCCATTTTTACACGTACACATTTAAAATAGACT [XGTACX_site5640]  11.7 ± 1.1
83. GAAACGTTTTTGAGTAGTACACACACAATAAGGATG [XGTACX_site6809]  11.7 ± 1.1
84. TCATCATGTATGTACACACATACATATATTATGTAC [CACACA_site1386]  11.7 ± 0.8
85. CCCTCAACGAATTTGAGTACACATTTTAAATGATAT [XGTACX_site7763]  11.7 ± 1.1
86. GTATAACTTTTGCGCGTACACACATTTATCCTCTTT [CACACA_site208]  11.7 ± 0.86
87. ATAACTTTTGCGCGTACACACATTTATCCTCTTTAT [CACACA_site209]  11.7 ± 0.96
88. AAATAGTTAAAAAGGCGTACACATAAATAAATAAAT [XGTACX_site2096]  11.7 ± 0.81
89. TATATACATATATGTACACACATTACAGATGTACAT [CACACA_site966]  11.7 ± 0.93
90. TAAATACATAGATGTACACACATTACAGATGTACAT [CACACA_site4692]  11.7 ± 0.98
91. CCCCCCGTGTTATATACACACATAATCAAATAAAAT [CACACA_site4111]  11.8 ± 0.99
92. GTGTAGTAAAATCGATGTACGTACAAATCAATTATT [XGTACX_site7662]  11.8 ± 0.83
93. TATATACAAATATGTACACACATTACAGATGTACAT [CACACA_site6586]  11.8 ± 0.82
